target: Calcium/calmodulin-dependent protein kinase type II subunit beta (Homo sapiens) (UniProt Q13554); details: at 10 µM
Sequence (Q13554 whole entry): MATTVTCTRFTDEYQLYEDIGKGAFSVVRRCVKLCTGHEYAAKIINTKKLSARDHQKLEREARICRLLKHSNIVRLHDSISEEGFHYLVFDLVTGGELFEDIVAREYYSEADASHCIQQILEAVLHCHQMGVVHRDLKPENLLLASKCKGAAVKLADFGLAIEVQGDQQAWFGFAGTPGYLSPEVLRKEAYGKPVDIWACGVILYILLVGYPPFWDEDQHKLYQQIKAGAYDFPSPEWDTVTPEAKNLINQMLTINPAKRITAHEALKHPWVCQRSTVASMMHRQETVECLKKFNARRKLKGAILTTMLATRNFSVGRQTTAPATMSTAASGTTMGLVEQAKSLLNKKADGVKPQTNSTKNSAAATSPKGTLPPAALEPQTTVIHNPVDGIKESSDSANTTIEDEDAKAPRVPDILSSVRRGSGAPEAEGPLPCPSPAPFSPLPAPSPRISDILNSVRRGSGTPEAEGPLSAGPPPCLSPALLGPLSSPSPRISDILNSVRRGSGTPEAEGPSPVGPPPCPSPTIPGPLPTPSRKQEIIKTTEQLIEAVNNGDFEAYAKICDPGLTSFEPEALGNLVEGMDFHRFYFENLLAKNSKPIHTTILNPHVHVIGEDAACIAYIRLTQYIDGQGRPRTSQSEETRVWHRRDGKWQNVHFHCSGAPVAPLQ

| Compound | residual activity |
| --- | --- |
| O=C1NC(=O)c2c1c1c3ccccc3[nH]c1c1[nH]c3cc(Br)ccc3c21 | 66% |
| NC(=O)c1ccc2[nH]c(-c3ccc(Oc4ccc(Cl)cc4)cc3)nc2c1 | 43% |
| Cc1cncc2cccc(S(=O)(=O)N3CCCN(C(=O)CN)C[C@H]3C)c12 | 49% |
| CCN(CC)CCCCN1c2ccccc2Oc2ccc(Cl)cc21 | 93% |
| COc1ccc(CNc2nc(N(CCO)CCO)nc3c2ncn3C(C)C)cc1 | 55% |
| Cc1ccc(S(=O)(=O)/C=C/C#N)cc1 | 88% |
| CO[C@H]1C[C@@H]2CC[C@@H](C)[C@@](O)(O2)C(=O)C(=O)N2CCCC[C@H]2C(=O)O[C@H]([C@H](C)C[C@@H]2CC[C@@H](O)[C@H](OC)C2)CC(=O)[C@H](C)/C=C(\C)[C@@H](O)[C@@H](OC)C(=O)[C@H](C)C[C@H](C)/C=C/C=C/C=C/1C | 79% |
| CO[C@H]1[C@@H](OC)C[C@H](C)[C@@H](OC)C2=CC(=O)C=C(NC(=O)/C(C)=C/C=C/[C@H](OC)[C@@H](OC(N)=O)/C(C)=C/[C@@H]1C)C2=O | 93% |
| CC[n+]1c(/C=C/N(C)c2ccccc2)n(-c2ccccc2)c2ccc(-c3nc4ccccc4s3)cc21 | 38% |
| Cc1ccc(NC2=CC(=O)c3sc(C)nc3C2=O)cc1 | 81% |
| Oc1ccc(-c2nc(-c3ccc(F)cc3)c(-c3ccncc3)[nH]2)cc1 | 52% |
| Nc1n[nH]c2nnc(-c3c(-c4ccccc4)nn4ccccc34)cc12 | 80% |
| CCOc1cc2ncnc(Nc3cccc(Br)c3)c2cc1OCC | 64% |
| N#Cc1cnc2cnc(NCc3cccnc3)cc2c1Nc1ccc(F)c(Cl)c1 | 1% |
| CNc1cc2c(Nc3cccc(Br)c3)ncnc2cn1 | 51% |
| Ic1cccc(CSc2nnc(-c3ccncc3)o2)c1 | 55% |
| O=C1NC(=O)/C(=C/c2ccc3c(c2)OC(F)(F)O3)S1 | 71% |
| CC(=O)c1ccc(N2CCOCC2)cc1O | 92% |

| Compound | residual activity |
| --- | --- |
| CO[C@@H]1[C@H](N(C)C(=O)c2ccccc2)C[C@H]2O[C@]1(C)n1c3ccccc3c3c4c(c5c6ccccc6n2c5c31)C(=O)NC4 | 4% |
| CC(C)n1cnc2c(NCc3ccccc3)nc(NCCCO)nc21 | 66% |
| COc1cc2ncnc(Nc3ccc(Oc4ccccc4)cc3)c2cc1OC | 84% |
| O=C(Nc1cccc(Nc2cc(Nc3cccc(C(F)(F)F)c3)ncn2)c1)C1CC1 | 86% |
| COc1ccc(OC)c2c(=S)c3ccccc3[nH]c12 | 54% |
| Cn1nc2c3c(cccc31)C(=O)c1ccccc1-2 | 67% |
| Nc1ccc2ncnc(NCCc3ccc(Oc4ccccc4)cc3)c2c1 | 43% |
| CN(C)c1ccc(/C=C2\C(=O)Nc3ccccc32)cc1 | 76% |
| O=C1Nc2cc(Br)ccc2/C1=C1/Nc2ccccc2/C1=N\O | 8% |
| Nc1nc(Nc2ccc(S(N)(=O)=O)cc2)nn1C(=S)Nc1c(F)cccc1F | -1% |
| N#C/C(=C(\N)Sc1ccc(N)cc1)c1ccccc1C(F)(F)F | 86% |
| COc1cc2ncnc(Nc3ccc(O)c(Br)c3)c2cc1OC | 62% |
| O=C1NC(=O)/C(=C\c2ccc3nccnc3c2)S1 | 18% |
| Cc1nc2cc3nc(-c4cccs4)cnc3cc2n1C | 93% |
| COc1cc2ncnc(N3CCN(C(=O)Nc4ccc(Oc5ccccc5)cc4)CC3)c2cc1OC | 89% |
| Nc1cccc(-c2cc3c(Oc4cccc(O)c4)ncnc3[nH]2)c1 | 23% |
| COc1cccc(-c2cc(=O)c3ccccc3o2)c1N | 87% |

target: Calcium/calmodulin-dependent protein kinase type II subunit gamma (Homo sapiens) (UniProt Q13555); details: at 1 µM
Sequence (Q13555 whole entry): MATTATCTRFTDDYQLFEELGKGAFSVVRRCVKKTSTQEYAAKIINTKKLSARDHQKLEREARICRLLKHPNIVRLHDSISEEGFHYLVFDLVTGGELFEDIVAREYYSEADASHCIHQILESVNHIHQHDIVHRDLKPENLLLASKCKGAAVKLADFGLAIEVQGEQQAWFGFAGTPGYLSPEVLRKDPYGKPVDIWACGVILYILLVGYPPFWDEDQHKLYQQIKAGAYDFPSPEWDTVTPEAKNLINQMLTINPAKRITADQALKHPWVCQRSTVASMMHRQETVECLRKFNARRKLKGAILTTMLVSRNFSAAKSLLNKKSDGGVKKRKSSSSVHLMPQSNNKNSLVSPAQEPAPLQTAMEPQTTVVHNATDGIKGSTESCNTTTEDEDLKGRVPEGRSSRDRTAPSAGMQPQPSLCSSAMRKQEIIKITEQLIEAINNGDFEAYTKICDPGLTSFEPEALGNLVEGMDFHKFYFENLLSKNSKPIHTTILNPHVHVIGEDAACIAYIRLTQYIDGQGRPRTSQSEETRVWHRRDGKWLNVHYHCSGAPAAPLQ

| Compound | residual activity |
| --- | --- |
| O=C1NC(=O)c2c1c1c3ccccc3[nH]c1c1[nH]c3cc(Br)ccc3c21 | 18% |
| NC(=O)c1ccc2[nH]c(-c3ccc(Oc4ccc(Cl)cc4)cc3)nc2c1 | 92% |
| Cc1cncc2cccc(S(=O)(=O)N3CCCN(C(=O)CN)C[C@H]3C)c12 | 95% |
| CCN(CC)CCCCN1c2ccccc2Oc2ccc(Cl)cc21 | 111% |
| COc1ccc(CNc2nc(N(CCO)CCO)nc3c2ncn3C(C)C)cc1 | 99% |
| Cc1ccc(S(=O)(=O)/C=C/C#N)cc1 | 103% |
| CO[C@H]1C[C@@H]2CC[C@@H](C)[C@@](O)(O2)C(=O)C(=O)N2CCCC[C@H]2C(=O)O[C@H]([C@H](C)C[C@@H]2CC[C@@H](O)[C@H](OC)C2)CC(=O)[C@H](C)/C=C(\C)[C@@H](O)[C@@H](OC)C(=O)[C@H](C)C[C@H](C)/C=C/C=C/C=C/1C | 103% |
| CO[C@H]1[C@@H](OC)C[C@H](C)[C@@H](OC)C2=CC(=O)C=C(NC(=O)/C(C)=C/C=C/[C@H](OC)[C@@H](OC(N)=O)/C(C)=C/[C@@H]1C)C2=O | 107% |
| CC[n+]1c(/C=C/N(C)c2ccccc2)n(-c2ccccc2)c2ccc(-c3nc4ccccc4s3)cc21 | 113% |
| Cc1ccc(NC2=CC(=O)c3sc(C)nc3C2=O)cc1 | 104% |
| Oc1ccc(-c2nc(-c3ccc(F)cc3)c(-c3ccncc3)[nH]2)cc1 | 110% |
| Nc1n[nH]c2nnc(-c3c(-c4ccccc4)nn4ccccc34)cc12 | 103% |
| CCOc1cc2ncnc(Nc3cccc(Br)c3)c2cc1OCC | 82% |
| N#Cc1cnc2cnc(NCc3cccnc3)cc2c1Nc1ccc(F)c(Cl)c1 | 0% |
| CNc1cc2c(Nc3cccc(Br)c3)ncnc2cn1 | 93% |
| Ic1cccc(CSc2nnc(-c3ccncc3)o2)c1 | 85% |
| O=C1NC(=O)/C(=C/c2ccc3c(c2)OC(F)(F)O3)S1 | 102% |
| CC(=O)c1ccc(N2CCOCC2)cc1O | 103% |

| Compound | residual activity |
| --- | --- |
| CO[C@@H]1[C@H](N(C)C(=O)c2ccccc2)C[C@H]2O[C@]1(C)n1c3ccccc3c3c4c(c5c6ccccc6n2c5c31)C(=O)NC4 | 10% |
| CC(C)n1cnc2c(NCc3ccccc3)nc(NCCCO)nc21 | 94% |
| COc1cc2ncnc(Nc3ccc(Oc4ccccc4)cc3)c2cc1OC | 102% |
| O=C(Nc1cccc(Nc2cc(Nc3cccc(C(F)(F)F)c3)ncn2)c1)C1CC1 | 98% |
| COc1ccc(OC)c2c(=S)c3ccccc3[nH]c12 | 90% |
| Cn1nc2c3c(cccc31)C(=O)c1ccccc1-2 | 87% |
| Nc1ccc2ncnc(NCCc3ccc(Oc4ccccc4)cc3)c2c1 | 24% |
| CN(C)c1ccc(/C=C2\C(=O)Nc3ccccc32)cc1 | 92% |
| O=C1Nc2cc(Br)ccc2/C1=C1/Nc2ccccc2/C1=N\O | 3% |
| Nc1nc(Nc2ccc(S(N)(=O)=O)cc2)nn1C(=S)Nc1c(F)cccc1F | 2% |
| N#C/C(=C(\N)Sc1ccc(N)cc1)c1ccccc1C(F)(F)F | 90% |
| COc1cc2ncnc(Nc3ccc(O)c(Br)c3)c2cc1OC | 68% |
| O=C1NC(=O)/C(=C\c2ccc3nccnc3c2)S1 | 91% |
| Cc1nc2cc3nc(-c4cccs4)cnc3cc2n1C | 103% |
| COc1cc2ncnc(N3CCN(C(=O)Nc4ccc(Oc5ccccc5)cc4)CC3)c2cc1OC | 111% |
| Nc1cccc(-c2cc3c(Oc4cccc(O)c4)ncnc3[nH]2)c1 | 40% |
| COc1cccc(-c2cc(=O)c3ccccc3o2)c1N | 98% |

Source: ChEMBL document CHEMBL2218924, “A broad activity screen in support of a chemogenomic map for kinase signalling research and drug discovery” (Biochem J, 2013)
